# Experimental data published in publication PMC7862700, “An all-to-all approach to the identification of sequence-specific readers for epigenetic DNA modifications on cytosine”.
# Columns and labels:
# Experiment in all cases: DAPPL (digital affinity profiling via proximity ligation, sequencing); 10 mM Tris-HCl pH 7.5, 50 mM NaCl, 1 mM DTT, 4% glycerol, room temperature, 30 min; GST-TFs on glutathione beads, 16-mer random dsDNA library, 0.1% formaldehyde crosslink after washing; high values mean tight binding
# Settings in all cases: protein: recombinant; tags: N-terminal GST; dsDNA, one strand shown
# [1] = biological target: T1, ELK1 (Homo sapiens, UniProt P19419 1-428)
# T1 sequence: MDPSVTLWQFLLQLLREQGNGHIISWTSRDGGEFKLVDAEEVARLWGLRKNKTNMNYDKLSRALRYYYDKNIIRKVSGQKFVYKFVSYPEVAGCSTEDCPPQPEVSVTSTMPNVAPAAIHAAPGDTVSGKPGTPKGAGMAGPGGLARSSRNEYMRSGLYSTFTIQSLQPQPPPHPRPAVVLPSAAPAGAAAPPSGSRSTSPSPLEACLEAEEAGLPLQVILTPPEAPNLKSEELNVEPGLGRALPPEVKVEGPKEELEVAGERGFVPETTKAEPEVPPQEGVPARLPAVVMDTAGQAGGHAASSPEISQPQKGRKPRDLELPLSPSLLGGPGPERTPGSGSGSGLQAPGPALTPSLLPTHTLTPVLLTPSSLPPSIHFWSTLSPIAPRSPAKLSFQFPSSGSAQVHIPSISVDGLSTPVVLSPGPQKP
# Outline: (§1)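 A tag-only sample was pooled with DNA-barcoded human transcription factors that had been expressed in yeast as GST fusions and captured on glutathione beads. The pools were incubated for 30 min at room temperature with 200 nmole of a random double-stranded 16-mer DNA library in Tris/NaCl/DTT/glycerol buffer, then washed, crosslinked with 0.1% formaldehyde, proximity-ligated (BsaI/T4 ligase, 1 h, 37 °C), PCR-amplified and sequenced on an Illumina NextSeq500. Binding signal is each hexamer's read frequency for a factor divided by its frequency for the tag-only sample.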
# [2] = biological target: T2, GABPA (Homo sapiens, UniProt Q06546 1-454)
# T2 sequence: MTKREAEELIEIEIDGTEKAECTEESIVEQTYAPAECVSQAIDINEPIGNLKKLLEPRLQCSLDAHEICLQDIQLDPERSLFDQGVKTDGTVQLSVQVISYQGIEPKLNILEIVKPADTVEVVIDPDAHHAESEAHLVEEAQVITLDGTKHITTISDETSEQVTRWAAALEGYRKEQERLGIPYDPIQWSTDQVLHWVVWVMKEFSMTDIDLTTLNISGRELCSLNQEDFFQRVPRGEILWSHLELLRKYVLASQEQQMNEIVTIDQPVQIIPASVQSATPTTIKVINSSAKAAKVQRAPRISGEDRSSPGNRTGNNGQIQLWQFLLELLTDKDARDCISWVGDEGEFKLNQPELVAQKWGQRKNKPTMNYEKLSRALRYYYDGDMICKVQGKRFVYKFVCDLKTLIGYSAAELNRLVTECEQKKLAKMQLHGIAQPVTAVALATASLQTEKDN
# Outline: as §1
# [3] = biological target: T3, ERG (Homo sapiens, UniProt P11308 1-479)
# T3 sequence: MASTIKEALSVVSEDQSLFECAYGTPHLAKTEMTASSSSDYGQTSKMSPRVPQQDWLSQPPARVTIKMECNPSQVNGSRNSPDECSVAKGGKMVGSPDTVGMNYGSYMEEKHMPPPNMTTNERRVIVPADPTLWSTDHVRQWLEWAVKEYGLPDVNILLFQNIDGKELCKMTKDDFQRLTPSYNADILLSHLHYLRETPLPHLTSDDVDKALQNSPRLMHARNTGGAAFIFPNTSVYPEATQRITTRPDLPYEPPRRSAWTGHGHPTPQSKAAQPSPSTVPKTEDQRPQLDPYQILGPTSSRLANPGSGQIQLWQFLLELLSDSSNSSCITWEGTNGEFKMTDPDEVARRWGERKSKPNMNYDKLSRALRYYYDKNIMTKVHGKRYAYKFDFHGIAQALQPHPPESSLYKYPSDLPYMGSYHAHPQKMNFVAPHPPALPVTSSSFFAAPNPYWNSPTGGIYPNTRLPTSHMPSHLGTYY
# Outline: as §1
# [4] = biological target: ELF1 (Homo sapiens, UniProt P32519 1-619)
# Sequence of ELF1 (P32519 whole entry): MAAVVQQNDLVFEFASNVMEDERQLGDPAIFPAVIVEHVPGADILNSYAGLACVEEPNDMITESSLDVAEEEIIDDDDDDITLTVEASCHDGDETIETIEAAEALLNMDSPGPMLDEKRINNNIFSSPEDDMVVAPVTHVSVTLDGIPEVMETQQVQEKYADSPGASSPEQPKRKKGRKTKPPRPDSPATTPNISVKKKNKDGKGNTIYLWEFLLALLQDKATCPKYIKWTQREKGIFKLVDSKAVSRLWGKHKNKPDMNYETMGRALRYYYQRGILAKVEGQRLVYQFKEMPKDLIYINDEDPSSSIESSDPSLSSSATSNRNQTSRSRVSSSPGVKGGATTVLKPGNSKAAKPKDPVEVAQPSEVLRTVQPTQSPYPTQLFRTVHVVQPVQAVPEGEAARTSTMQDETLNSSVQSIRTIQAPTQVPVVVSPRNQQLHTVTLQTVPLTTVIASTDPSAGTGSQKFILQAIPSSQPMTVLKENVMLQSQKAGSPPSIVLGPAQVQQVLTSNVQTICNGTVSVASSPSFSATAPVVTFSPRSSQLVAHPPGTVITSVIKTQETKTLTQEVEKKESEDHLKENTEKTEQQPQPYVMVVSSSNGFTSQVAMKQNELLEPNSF
# Outline: as §1
# [5] = biological target: T4, EHF (Homo sapiens, UniProt Q9NZC4 1-300)
# T4 sequence: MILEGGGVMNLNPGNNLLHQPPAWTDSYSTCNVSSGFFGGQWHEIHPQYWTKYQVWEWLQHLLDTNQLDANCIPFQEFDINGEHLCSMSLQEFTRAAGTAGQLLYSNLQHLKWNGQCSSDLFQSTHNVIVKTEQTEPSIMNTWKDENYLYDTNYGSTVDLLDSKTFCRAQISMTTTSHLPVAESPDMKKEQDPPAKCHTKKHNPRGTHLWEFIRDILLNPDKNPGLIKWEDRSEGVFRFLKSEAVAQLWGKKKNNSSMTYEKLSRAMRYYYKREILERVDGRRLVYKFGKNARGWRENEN
# Outline: as §1
# [6] = biological target: SPIB (Homo sapiens, UniProt Q01892 1-262)
# Sequence of SPIB (Q01892 whole entry): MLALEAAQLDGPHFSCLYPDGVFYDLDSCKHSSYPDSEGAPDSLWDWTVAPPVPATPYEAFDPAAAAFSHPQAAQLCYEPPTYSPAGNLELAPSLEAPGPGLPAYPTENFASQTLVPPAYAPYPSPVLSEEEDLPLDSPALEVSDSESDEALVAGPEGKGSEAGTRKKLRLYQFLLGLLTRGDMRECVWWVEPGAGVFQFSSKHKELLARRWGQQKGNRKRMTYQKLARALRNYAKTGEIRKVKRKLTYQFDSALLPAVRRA
# Outline: as §1
# [7] = biological target: T5, FEV (Homo sapiens, UniProt Q99581 1-238)
# T5 sequence: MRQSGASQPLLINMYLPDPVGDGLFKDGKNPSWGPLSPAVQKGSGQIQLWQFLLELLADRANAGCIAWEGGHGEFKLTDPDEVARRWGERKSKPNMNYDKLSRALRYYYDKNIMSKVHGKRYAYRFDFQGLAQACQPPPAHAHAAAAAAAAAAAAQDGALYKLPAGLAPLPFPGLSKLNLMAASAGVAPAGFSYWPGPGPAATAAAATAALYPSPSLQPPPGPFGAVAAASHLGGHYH
# Outline: as §1
# [8] = biological target: ETV5 (Homo sapiens, UniProt P41161 1-510)
# Sequence of ETV5 (P41161 whole entry): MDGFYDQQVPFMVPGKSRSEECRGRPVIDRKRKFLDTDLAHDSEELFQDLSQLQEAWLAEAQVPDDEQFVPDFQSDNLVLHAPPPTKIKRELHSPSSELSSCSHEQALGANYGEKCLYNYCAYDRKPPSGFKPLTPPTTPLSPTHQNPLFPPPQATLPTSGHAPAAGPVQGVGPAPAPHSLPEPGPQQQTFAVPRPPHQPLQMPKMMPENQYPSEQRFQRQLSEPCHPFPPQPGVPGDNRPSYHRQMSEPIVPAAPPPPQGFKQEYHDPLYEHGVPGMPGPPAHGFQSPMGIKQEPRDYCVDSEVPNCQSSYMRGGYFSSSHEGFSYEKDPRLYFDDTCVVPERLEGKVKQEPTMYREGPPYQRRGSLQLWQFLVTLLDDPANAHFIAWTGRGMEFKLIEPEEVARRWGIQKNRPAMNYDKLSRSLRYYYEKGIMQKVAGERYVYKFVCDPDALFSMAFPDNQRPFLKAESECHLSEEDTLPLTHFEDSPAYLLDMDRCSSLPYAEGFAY
# Outline: as §1
# [9] = biological target: T6, ELK4 (Homo sapiens, UniProt P28324-2 1-405)
# T6 sequence: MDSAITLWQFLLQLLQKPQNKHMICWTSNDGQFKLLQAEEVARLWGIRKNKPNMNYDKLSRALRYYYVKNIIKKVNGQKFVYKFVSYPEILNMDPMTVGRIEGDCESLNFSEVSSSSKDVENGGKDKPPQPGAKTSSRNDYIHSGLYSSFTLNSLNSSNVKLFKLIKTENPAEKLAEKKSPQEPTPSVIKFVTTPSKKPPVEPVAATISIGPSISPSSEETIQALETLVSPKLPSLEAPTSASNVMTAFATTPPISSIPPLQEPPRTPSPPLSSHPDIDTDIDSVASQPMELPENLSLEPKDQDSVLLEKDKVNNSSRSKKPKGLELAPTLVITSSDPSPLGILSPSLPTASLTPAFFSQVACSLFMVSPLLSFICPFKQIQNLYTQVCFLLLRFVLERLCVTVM
# Outline: as §1
# [10] = biological target: T7, ELF3 (Homo sapiens, UniProt P78545 1-371)
# T7 sequence: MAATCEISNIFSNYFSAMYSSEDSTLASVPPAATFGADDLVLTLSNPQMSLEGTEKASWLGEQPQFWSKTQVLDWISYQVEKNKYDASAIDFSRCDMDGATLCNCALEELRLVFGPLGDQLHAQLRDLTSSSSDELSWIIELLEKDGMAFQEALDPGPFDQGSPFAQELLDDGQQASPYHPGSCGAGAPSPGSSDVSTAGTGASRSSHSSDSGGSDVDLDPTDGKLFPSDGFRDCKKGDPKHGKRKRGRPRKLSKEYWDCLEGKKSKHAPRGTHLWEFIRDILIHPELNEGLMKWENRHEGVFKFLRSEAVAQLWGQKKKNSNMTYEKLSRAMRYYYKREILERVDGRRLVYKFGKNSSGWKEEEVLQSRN
# Outline: as §1
# [11] = biological target: ETV1 (Homo sapiens, UniProt P50549 1-477)
# Sequence of ETV1 (P50549 whole entry): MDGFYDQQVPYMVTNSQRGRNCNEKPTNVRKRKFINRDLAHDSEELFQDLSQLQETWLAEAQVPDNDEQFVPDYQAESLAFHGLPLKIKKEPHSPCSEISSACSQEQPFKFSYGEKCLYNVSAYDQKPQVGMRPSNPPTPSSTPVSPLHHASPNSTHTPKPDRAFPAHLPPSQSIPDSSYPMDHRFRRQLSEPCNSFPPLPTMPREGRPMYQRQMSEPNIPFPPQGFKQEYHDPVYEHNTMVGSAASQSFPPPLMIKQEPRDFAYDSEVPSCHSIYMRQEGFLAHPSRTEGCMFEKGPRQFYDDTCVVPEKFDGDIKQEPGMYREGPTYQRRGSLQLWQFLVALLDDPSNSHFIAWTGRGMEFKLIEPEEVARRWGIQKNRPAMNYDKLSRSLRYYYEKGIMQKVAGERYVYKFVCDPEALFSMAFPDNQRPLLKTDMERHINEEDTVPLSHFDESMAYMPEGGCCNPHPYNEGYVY
# Outline: as §1
# [12] = biological target: T8, ERF (Homo sapiens, UniProt P50548 1-548)
# T8 sequence: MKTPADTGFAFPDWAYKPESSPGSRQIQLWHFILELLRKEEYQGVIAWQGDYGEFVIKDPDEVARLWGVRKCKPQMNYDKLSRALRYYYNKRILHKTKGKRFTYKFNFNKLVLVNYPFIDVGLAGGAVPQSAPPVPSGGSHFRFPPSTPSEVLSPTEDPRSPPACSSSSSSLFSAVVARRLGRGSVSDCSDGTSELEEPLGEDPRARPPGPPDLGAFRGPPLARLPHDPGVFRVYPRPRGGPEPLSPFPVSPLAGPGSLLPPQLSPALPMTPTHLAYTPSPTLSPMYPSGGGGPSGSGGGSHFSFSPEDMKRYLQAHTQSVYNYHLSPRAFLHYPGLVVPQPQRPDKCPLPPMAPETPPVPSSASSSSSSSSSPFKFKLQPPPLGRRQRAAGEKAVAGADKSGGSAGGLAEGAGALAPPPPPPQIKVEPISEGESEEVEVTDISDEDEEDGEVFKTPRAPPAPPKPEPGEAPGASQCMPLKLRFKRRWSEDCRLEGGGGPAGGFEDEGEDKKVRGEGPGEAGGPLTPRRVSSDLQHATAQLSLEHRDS
# Outline: as §1
# [13] = biological target: T9, ETV3L (Homo sapiens, UniProt Q6ZN32 1-361)
# T9 sequence: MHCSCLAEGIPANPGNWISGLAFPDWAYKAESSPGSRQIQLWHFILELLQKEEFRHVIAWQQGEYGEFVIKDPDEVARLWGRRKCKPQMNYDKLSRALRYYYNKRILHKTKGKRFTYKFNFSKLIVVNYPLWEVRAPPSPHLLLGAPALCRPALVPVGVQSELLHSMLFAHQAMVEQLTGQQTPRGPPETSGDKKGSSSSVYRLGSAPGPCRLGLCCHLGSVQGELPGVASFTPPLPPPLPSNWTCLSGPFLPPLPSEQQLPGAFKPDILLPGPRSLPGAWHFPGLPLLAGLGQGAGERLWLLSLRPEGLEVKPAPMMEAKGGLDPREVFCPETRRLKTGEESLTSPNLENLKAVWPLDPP
# Outline: as §1
# [14] = biological target: T10, ETS2 (Homo sapiens, UniProt P15036 1-469)
# T10 sequence: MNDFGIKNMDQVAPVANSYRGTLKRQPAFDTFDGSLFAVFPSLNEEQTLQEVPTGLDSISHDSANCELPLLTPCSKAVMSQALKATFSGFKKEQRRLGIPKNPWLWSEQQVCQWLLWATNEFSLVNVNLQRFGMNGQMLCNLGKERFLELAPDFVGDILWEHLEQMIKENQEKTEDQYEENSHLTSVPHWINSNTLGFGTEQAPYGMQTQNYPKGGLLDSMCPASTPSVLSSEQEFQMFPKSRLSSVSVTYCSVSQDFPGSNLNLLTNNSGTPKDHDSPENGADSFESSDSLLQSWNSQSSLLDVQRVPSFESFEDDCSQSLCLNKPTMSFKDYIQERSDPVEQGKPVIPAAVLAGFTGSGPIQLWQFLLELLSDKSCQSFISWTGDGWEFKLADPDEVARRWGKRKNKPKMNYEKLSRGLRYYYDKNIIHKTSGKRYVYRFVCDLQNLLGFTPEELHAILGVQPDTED
# Outline: as §1
# [15] = biological target: T11, SPDEF (Homo sapiens, UniProt O95238 1-335)
# T11 sequence: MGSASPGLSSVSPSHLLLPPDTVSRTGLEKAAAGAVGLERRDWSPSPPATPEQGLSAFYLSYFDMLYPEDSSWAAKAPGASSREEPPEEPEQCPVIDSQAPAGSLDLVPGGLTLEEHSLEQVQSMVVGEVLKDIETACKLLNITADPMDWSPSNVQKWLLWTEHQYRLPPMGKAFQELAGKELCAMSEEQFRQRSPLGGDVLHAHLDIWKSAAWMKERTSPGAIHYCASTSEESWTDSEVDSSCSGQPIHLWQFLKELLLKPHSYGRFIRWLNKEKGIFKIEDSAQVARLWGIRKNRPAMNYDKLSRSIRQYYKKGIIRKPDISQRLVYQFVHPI
# Outline: as §1
# [16] = biological target: T12, ETV7 (Homo sapiens, UniProt Q9Y603 1-341)
# T12 sequence: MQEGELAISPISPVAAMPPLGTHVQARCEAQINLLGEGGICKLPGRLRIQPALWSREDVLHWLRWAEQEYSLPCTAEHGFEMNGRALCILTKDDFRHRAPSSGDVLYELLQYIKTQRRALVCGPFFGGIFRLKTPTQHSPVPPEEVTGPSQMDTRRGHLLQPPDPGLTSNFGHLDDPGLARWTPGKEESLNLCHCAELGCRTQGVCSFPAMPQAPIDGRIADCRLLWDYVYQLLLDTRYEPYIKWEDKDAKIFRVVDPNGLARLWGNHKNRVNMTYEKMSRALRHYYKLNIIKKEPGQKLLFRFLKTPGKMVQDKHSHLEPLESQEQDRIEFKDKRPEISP
# Outline: as §1
# [17] = biological target: T13, ETV3 (Homo sapiens, UniProt P41162-2 1-143)
# T13 sequence: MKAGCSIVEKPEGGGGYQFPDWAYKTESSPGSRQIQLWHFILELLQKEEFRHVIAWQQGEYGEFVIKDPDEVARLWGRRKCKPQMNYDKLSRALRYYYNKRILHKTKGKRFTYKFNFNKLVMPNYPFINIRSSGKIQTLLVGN
# Outline: as §1
sequence,measurement,setting,value
AGCGAT,binding signal,[1],"1.11 fold enrichment (6-mer frequency, TF over GST control)"
same,binding signal,[2],"1.07 fold enrichment (6-mer frequency, TF over GST control)"
same,binding signal,[3],"1.06 fold enrichment (6-mer frequency, TF over GST control)"
same,binding signal,[4],"1.09 fold enrichment (6-mer frequency, TF over GST control)"
same,binding signal,[5],"1.07 fold enrichment (6-mer frequency, TF over GST control)"
same,binding signal,[6],"1.02 fold enrichment (6-mer frequency, TF over GST control)"
same,binding signal,[7],"1.05 fold enrichment (6-mer frequency, TF over GST control)"
same,binding signal,[8],"1.14 fold enrichment (6-mer frequency, TF over GST control)"
same,binding signal,[9],"1.07 fold enrichment (6-mer frequency, TF over GST control)"
same,binding signal,[10],"1.2 fold enrichment (6-mer frequency, TF over GST control)"
same,binding signal,[11],"1.02 fold enrichment (6-mer frequency, TF over GST control)"
same,binding signal,[12],"1.09 fold enrichment (6-mer frequency, TF over GST control)"
same,binding signal,[13],"1.1 fold enrichment (6-mer frequency, TF over GST control)"
same,binding signal,[14],"1.09 fold enrichment (6-mer frequency, TF over GST control)"
same,binding signal,[15],"1.08 fold enrichment (6-mer frequency, TF over GST control)"
same,binding signal,[16],"1.09 fold enrichment (6-mer frequency, TF over GST control)"
same,binding signal,[17],"1.02 fold enrichment (6-mer frequency, TF over GST control)"
